A selection: hits, their analogues and other compounds. The true share with any hit is near 2.8%.
Pol beta inh – qHTS Assay for Inhibitors of DNA Polymerase Beta | Pol beta primer extension/strand displacement, fluorescence kinetic | Potency, µM (series often up to 114 µM), for inactives: at the highest dose activity change, negative = inhibition, usual class: inhibitors | 340,000 compounds, 1.3% hits | AID 485314, 2010; note: potency is the fitted concentration of half-maximal effect; % is set by controls: 0 for no effect and ±100 for the full control effect
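Pol beta (10 nM) was preincubated with compound for 15 min at room temperature. The reaction was then started with 50 nM substrate and read immediately and after a further 10 min at room temperature.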
Pol kappa inh – qHTS for Inhibitors of Polymerase Kappa; 400,000 compounds, 0.53% hits; Potency, µM (series often up to 107 µM), for the others: top-dose activity, negative = inhibition, actives largely listed as inhibitors; purified Pol kappa, fluorescent DNA synthesis assay, 10 min; DNA polymerase kappa (Homo sapiens), Q9UBT6; note: potency is the fitted concentration of half-maximal effect; % is set by controls: 0 for no effect and ±100 for the full control effect
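Enzyme at 10 nM met test compounds for 15 min at room temperature. Substrate addition (50 nM final) began the reaction, which was monitored by fluorescence at 0 and 10 min.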
PI5P4K alpha inh – qHTS for Inhibitors of phosphatidylinositol 5-phosphate 4-kinase (PI5P4K); Phosphatidylinositol 5-phosphate 4-kinase type-2 alpha (Homo sapiens), P48426; PI5P4Kalpha enzyme, ADP-Glo luminescence, 60 min; stronger effect = lower value; max response, %; 330,000 compounds, 1.2% hits; AID 652105, 2013; active = max response of -50% or lower; inconclusive = between -30% and -50%; inactive = -30% or higher; note: value at the top dose of about 77 µM; % is set by controls: 0 for no effect and ±100 for the full control effect
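Compounds were pin-transferred onto PI5P4Kalpha and substrate in HEPES pH 7.4 buffer with EGTA, CHAPS and 5% DMSO. ATP (5 microM final) started the reaction, which ran 60 minutes at room temperature before ADP-Glo detection.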
PI4K2A inh – qHTS for small molecular inhibitors of PI4K2A; purified PI4K2A, ADP-Glo luminescence, 1 h; stronger effect = lower value; activity change, negative = inhibition, % at 76.9 µM; Phosphatidylinositol 4-kinase type 2-alpha (Homo sapiens), Q9BTU6; 420,000 compounds, 0.13% hits; in the data active = activity change below about -50%; inconclusive = mostly about -30% to -49%;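 note: -100% = wells without enzyme as full effect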
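ADP-Glo luminescence measured ADP generated by PI4K2A enzyme (4 ug/mL before mixing) with 1.2 mM PI substrate (pre-mix) and 300 microM ATP (pre-mix). Tris pH7.5 buffer with MgCl2, Triton X-100; 1 h reaction at ambient temperature.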
POLI inh – qHTS for Inhibitors of Polymerase Iota | 390,000 compounds, 1% hits | AID 588590, 2011 | Potency, µM (titrated, usually from 115 µM), inactives show at the highest dose activity, negative = inhibition, usual class: inhibitors | DNA polymerase iota (Homo sapiens), Q9UNA4 | Pol iota fluorescent replication assay, 10 min; note: potency is the fitted concentration of half-maximal effect
Target sequence (Q9UNA4 whole entry, looked up): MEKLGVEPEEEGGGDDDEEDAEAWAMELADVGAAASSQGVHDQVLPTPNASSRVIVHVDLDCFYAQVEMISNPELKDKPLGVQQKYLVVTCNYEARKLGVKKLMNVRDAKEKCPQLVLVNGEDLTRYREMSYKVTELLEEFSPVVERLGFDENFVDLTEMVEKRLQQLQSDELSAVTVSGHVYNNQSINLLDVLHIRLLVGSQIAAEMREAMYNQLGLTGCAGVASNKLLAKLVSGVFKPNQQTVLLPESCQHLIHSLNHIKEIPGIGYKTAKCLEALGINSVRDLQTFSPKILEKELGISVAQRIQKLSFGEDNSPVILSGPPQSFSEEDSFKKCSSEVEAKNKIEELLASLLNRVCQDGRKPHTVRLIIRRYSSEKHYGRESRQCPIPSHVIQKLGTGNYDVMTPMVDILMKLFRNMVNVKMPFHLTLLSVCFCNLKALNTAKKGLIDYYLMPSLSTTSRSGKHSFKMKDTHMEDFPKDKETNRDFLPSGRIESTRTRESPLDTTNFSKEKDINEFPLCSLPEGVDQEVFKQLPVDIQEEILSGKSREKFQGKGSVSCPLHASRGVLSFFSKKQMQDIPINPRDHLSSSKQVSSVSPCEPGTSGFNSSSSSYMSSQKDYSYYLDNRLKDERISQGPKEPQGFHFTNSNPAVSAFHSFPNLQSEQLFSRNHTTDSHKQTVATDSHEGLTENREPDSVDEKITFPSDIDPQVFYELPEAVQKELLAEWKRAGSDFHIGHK
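Pol iota at 10 nM preincubated 15 min with compounds at room temperature; reaction started with fluorescent substrate, 50 nM final. Fluorescence read kinetically at 0 and 10 min; buffer-only wells as negative control.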
POLH inh – qHTS for Inhibitors of Polymerase Eta. DNA polymerase eta (Homo sapiens), Q9Y253. recombinant Pol eta, fluorescent DNA replication assay. Potency, µM (series often up to 114 µM), for inactives: at the top dose activity change, negative = inhibition, hits mostly inhibitors. 390,000 compounds, 1.2% hits; note: potency is the fitted concentration of half-maximal effect; % is set by controls: 0 for no effect and ±100 for the full control effect
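Fluorescent replication assay: 50 nM final substrate added after a 15 min room-temperature compound preincubation with 10 nM enzyme. Signal taken at 0 min and again at 10 min.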
ADP-Glo interf – qHTS for Inhibitors of PI5P4K: ADP-Glo counter assay; shares compounds with PI5P4K alpha inh; ADP-Glo detection counter-screen, luciferase luminescence, no enzyme; Potency, µM (titrated, usually from 76.9 µM), inactives show at the top dose activity change, negative = inhibition, most hits filed as inhibitors; 1,100 tested, under 10 active
Starred values were filed as active, the others as inactive; i = inactive; ? = inconclusive; / = no result given; [ ] = dose if it differs, or a comment. Unless noted, calls come from the whole dose curve; as a rule, active = well fitted curve in the direction sought with a large enough effect; inconclusive = small, poorly fitted or top-dose-only effect, or another doubt; inactive = no such curve, though single readings can be large; an effect the other way counts as inactive or inconclusive.

SMILES	Pol beta inh	Pol kappa inh	PI5P4K alpha inh	PI4K2A inh	POLI inh	POLH inh	ADP-Glo interf
Cc1cc(Br)cn2c(Cc3ccsc3)c(-c3ccco3)nc12	/	/	-90.1*	-26.5	/	/	-2.1%
CN(C)S(=O)(=O)c1ccc(C(=O)Nc2cc3c(cc2C(=O)O)OCCCO3)cc1	-3.9%	-9.4%	-50.3*	-3.3	53.8%	9.8%	-0.2%
COc1ccc(C2=C(C)C(=O)N(Cc3ccc(C(=O)NCc4cccc(C)c4)cc3)S2(=O)=O)cc1	6.2%	-20.1%	/	-2.4	12.4%	/	/
NS(=O)(=O)c1cccc(NC(=O)CSc2nnnn2-c2ccccc2)c1	2.6%	1.4%	-89.1*	7.4	53.6%	-18.8%	-5.6%
CC(C)OC(=O)c1c(NS(=O)(=O)c2ccccc2)sc2c1CCCC2	-27.9%	-17.4%	-63.5*	1.4	-3.2%	-4.6%	-0.5%
CCCCC1Cc2[nH][nH]c(=O)c2C(c2ccc(F)cc2)O1 (stereo not drawn)	/	/	-50.6*	-10.9	/	/	-1.9%
Cc1nn(-c2ccccc2)c2nc(=O)n(-c3ccccc3)cc12	29.7%	-8.7%	/	-6.4	?	-4.2%	-0.3%
CCOc1ccc(/C=C2\CCC(C3CCCC3)C2=O)cc1 (stereo not drawn)	2.7%	3.0%	8.3	3.1	30.8%	-10.7%	/
COc1ccc(C(=O)Nc2ncnc3nc[nH]c23)cc1	/	-10.9%	/	/	-0.8%	/	/
CCOc1ccc(C(=O)c2cn(CC(=O)Nc3ccc(C)c(Cl)c3)c3ccc(OCC)cc3c2=O)cc1	13.8%	-2.9%	/	-8.3	20.7%	-3.9%	/
O=C(Cc1ccc(Cl)cc1Cl)Nc1cccc(S(=O)(=O)Nc2ccccc2F)c1	26.0%	-14.7%	-50.8*	-3.9	2.5%	-4.1%	-1.7%
O=C(O)c1ccc2c(=O)[nH]c(CN3CCOCC3)nc2c1	-14.6%	-5.6%	?	3.3	10.8%	-11.5%	/
Cn1cccc1/C=C1\SC(=S)N(CC(=O)O)C1=O	17.4%	-0.5%	3.9	3.0	7.1%	-4.2%	/
COc1cc(OC)cc(C(=O)Nc2nc3ccc(S(C)(=O)=O)cc3s2)c1	14.9%	-4.2%	-74.0*	-5.3	5.8%	-13.0%	-16.5%
Cc1nnc(SCC(=O)Nc2sc3c(c2C(N)=O)CCC(C)C3)[nH]c1=O (stereo not drawn)	/	-13.0%	-53.6*	-2.8	7.2%	-14.2%	-8.0%
COc1cccc(NC(=O)c2cc(-c3ccco3)nc3ccccc23)c1	/	?	-26.6	-0.6	?	?	/
O=C(Nc1ncc([N+](=O)[O-])s1)c1cccc([N+](=O)[O-])c1	1.7%	-4.1%	-6.1	-4.1	-14.1%	4.1%	/
CCOC(=O)C1=C(N)N(c2ccccc2)C(=O)C1	16.8%	-6.0%	-57.5*	-7.0	?	-7.7%	-4.6%
CC1CC=CC2C1C(=O)N(Cc1ccccc1)C2c1ccoc1 (stereo not drawn)	/	-18.9%	/	/	?	/	/
O=C(Oc1ccc(N(Cc2cccs2)C2=NS(=O)(=O)c3ccccc32)cc1)c1ccccc1Cl	-10.4%	-0.3%	-65.3*	-20.3	?	-16.5%	-0.3%
Cc1ccc(C)c2[nH]c(=O)c(CCNC(=O)c3ccc(S(=O)(=O)N(C)C)cc3)cc12	-13.0%	3.4%	?	-1.7	2.9%	-11.5%	/
O=C(Nc1nnc(-c2ccc(Cl)cc2)o1)c1nc2ccccc2s1	-9.2%	-7.8%	-50.1*	1.1	-8.1%	-3.5%	-0.6%
CCOc1ccc(NC(=O)N2CCC(n3nnc4ccccc43)CC2)cc1	29.2%	?	-51.5*	-0.2	?	?	1.7%
COc1cc(C(=O)Nc2scc(-c3ccc(Br)cc3)c2C(=O)O)cc(OC)c1OC	-0.6%	-91.0%[60.1 µM]	-97.8*	-3.4	-17.9%	?	1.7%
CN(Cc1ccccc1F)C(=O)C1CCC(CNS(=O)(=O)c2cccc3cccnc23)CC1 (stereo not drawn)	/	/	/	-3.4	/	/	/
SMILES	Pol beta inh	Pol kappa inh	PI5P4K alpha inh	PI4K2A inh	POLI inh	POLH inh	ADP-Glo interf
NC(Cc1ccc(C(F)(F)F)cc1)c1csc(NC(=O)Nc2ccccc2Oc2ccccc2)n1 (stereo not drawn)	/	/	-50.3*	0.0	/	/	-1.2%
CN(N)C(=S)NCc1ccccc1	40.9%	5.0%	/	3.0	18.0%	-8.2%	/
CCn1c(C)cc(/C=C2\SC(=O)N(CC(=O)Nc3ccc(C)c(C)c3)C2=O)c1C	1.0%	-0.6%	-5.8	6.1	1.8%	-16.9%	/
Cc1ccsc1CN(C)c1ncnc2ccc(-c3ccoc3)cc12	/	/	/	-12.3	/	/	2.4%
CCc1nn(CC(=O)N2CCCCC2)c(=O)c2cc3sc(C)cc3n12	23.6%	6.6%	/	2.4	20.5%	/	/
Cc1cccc(NC(c2ccc(O)cc2)c2ccc3ccc(C)nc3c2O)n1 (stereo not drawn)	-3.8%	-6.3%	-52.1*	-5.7	-8.4%	-12.1%	-9.1%
O=C(Nc1ccc(-c2nc3ncccc3o2)cc1)c1ccco1	35.5µM*	?	-53.0*	-7.8	?	?	4.9%
COc1cccc(CNC(=O)COC(=O)c2c(C)nn(-c3ccccc3)c2Cl)c1	/	-31.8%	-59.1*	-14.7	?	12.6µM*	5.5%
COc1ccc(/C=C/c2ccnc3ccccc23)cc1	/	-5.5%	/	/	-10.5%	/	/
Nc1[nH]c(=S)[nH]c(=O)c1N=O	/	9.2%	/	/	4.1%	/	/
C=CCN1[C@H](C#N)[C@@H](c2ccccc2)[C@H]1CO	/	/	/	6.4	/	/	/
CCc1ccc(C2c3c(-c4ccccc4O)n[nH]c3C(=O)N2Cc2ccncc2)cc1 (stereo not drawn)	20.4%	-6.4%	/	-0.2	-13.3%	-6.1%	/
COc1ccccc1N1CCN(C(=O)Cn2ncc3c(=O)oc4ccccc4c32)CC1	9.6%	-3.3%	/	5.1	11.6%	-9.7%	/
CC(C)NC(=O)c1onc(CSc2ccccc2F)c1C(=O)O	-0.3%	-5.5%	-65.5*	5.3	?	-0.6%	0.3%
COc1ccccc1CNc1nc(NCc2ccccc2)nc2ccsc12	/	/	/	-0.4	/	/	-7.7%

From PubChem
